Bioassay records as filed in PubChem.
MBD2 DNA inh: MBD2-methylated oligo binding inhibition; TR-FRET, MBD2 binding to methylated oligonucleotide; inhibition, % at 4.4 µM; 0.31% of 370,000 active; AID 686964; in the data active = inhibition above about 13%
LEDGF integ inh: blocks HIV-1 LEDGF/p75-dependent DNA integration. TR-FRET IN-LEDGF/p75 DNA integration, Eu/Cy5. 0.64% of 370,000 active. inhibition, % at 3.7 µM;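 active = inhibition above the screen-wide mean plus 3 SD, cut at about 13% in these data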;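 note: signal is the Cy5 over europium emission ratio at 671 and 618 nm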
PRMT1 FP inh: blocks human protein arginine methyltransferase 1. Q99873. recombinant PRMT1, activity-based probe fluorescence polarization. inhibition, % at 2.79 µM. 1.3% of 370,000 active. AID 652257;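 active = inhibition above about 21% made by adding two undisclosed values, limit read from the data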
ABHD5 PLIN5 PPI: blocks binding of human ABHD5 to perilipin-5; Q00G26+Q8WTS1; Split G. princeps luciferase complementation, luminescence, 4 h; inhibition, % at 4 µM; 0.78% of 360,000 active;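 active = inhibition above the mean inhibition across every tested compound plus 3 SD, cut at about 22% in these data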
rCAG binder: r(CAG) repeat RNA binding. inhibition, % at 3 µM. AID 651821. TO-PRO-1 dye displacement fluorescence. 1.3% of 370,000 active;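 active = inhibition above the plate cutoff, the mean of all test compounds on that plate plus 3 SD, cut at about 35% in these data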;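 note: higher means more dye released from RNA so lower well fluorescence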
UHRF1 binding: human UHRF1 methylated DNA binding inhibitors; 0.75% of 370,000 active; inhibition, % at 4.4 µM; UHRF1 binding to methylated oligo, TR-FRET; AID 687016; Q96T88;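 note: UHRF1 SRA domain binding a hemimethylated CpG hairpin DNA probe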
PRMT1 inh conf: confirmation of human PRMT1 inhibitors; recombinant His-PRMT1, activity-based probe fluorescence polarization; shares compounds with PRMT1 FP inh; 42% of 3,300 active; AID 687036; inhibition, % at 2.79 µM;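 active = mean inhibition across replicates above the hit cutoff derived for the earlier primary screen, cut at about 22% in these data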
UHRF1 DNA bind: UHRF1 methyl-oligo binding inhibition as MBD2 counter-screen | shares compounds with MBD2 DNA inh | UHRF1 binding to methylated oligonucleotide, TR-FRET | inhibition, % at 4.4 µM | 25% of 1,000 active;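 note: UHRF1 SRA domain binding a labeled hemimethylated CpG hairpin DNA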
MBD2 confirm: MBD2-DBD methyl-DNA binding inhibition, TR-FRET confirmation; shares compounds with MBD2 DNA inh; TR-FRET MBD2-DBD binding to methylated oligonucleotide; inhibition, % at 4.4 µM; 26% of 1,000 active; AID 720531; in the data active = inhibition above about 14%
IN multimer up: activates HIV-1 integrase multimerization in LEDGF counter-screen | TR-FRET HIV-1 integrase multimerization, biochemical | shares compounds with LEDGF integ inh | activation, % at 7.7 µM | 17% of 2,000 active; in the data active = activation above about 8.9%
TR-FRET interf: counter-screen for LEDGF/p75 integration inhibitors: TR-FRET optical interference | shares compounds with LEDGF integ inh | TR-FRET optical interference counterscreen, HIV-1 IN multimerization | inhibition, % at 7.7 µM | 2,000 tested, under 10 active;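 active = inhibition above the mean over all tested compounds plus 3 SD, which no compound reached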
LEDGF integ conf: LEDGF/p75-dependent HIV-1 integration inhibition, confirmation; 36% of 2,000 active; shares compounds with LEDGF integ inh; inhibition, % at 3.7 µM; TR-FRET LEDGF/p75-dependent HIV-1 integration, biochemical; in the data active = inhibition above about 14%
Numbers stand for hits. The list is not random: actives were taken first. Their share in the collection is about 4.1%. Cut-off read from the data, not from the text of the source, unless noted: active = inhibition above about 21%; inactive = the rest.

Cc1ccccc1NC(=O)c1sc2nc3c(c(-c4ccco4)c2c1N)CCC3 was read as MBD2 DNA inh inactive, LEDGF integ inh 46, PRMT1 FP inh 44, ABHD5 PLIN5 PPI inactive, rCAG binder inactive, UHRF1 binding inactive, PRMT1 inh conf inactive, IN multimer up inactive, TR-FRET interf inactive and LEDGF integ conf inactive.
For O/N=C/c1cc(Br)ccc1OCc1ccc(F)cc1 the results were MBD2 DNA inh inactive, LEDGF integ inh inactive, PRMT1 FP inh inactive, ABHD5 PLIN5 PPI inactive, rCAG binder inactive and UHRF1 binding inactive.
`Cc1cccc(/N=C/c2sc3ccccc3c2O)n1` gave MBD2 DNA inh inactive, LEDGF integ inh 50, PRMT1 FP inh 37, ABHD5 PLIN5 PPI inactive, rCAG binder inactive, UHRF1 binding inactive, PRMT1 inh conf inactive, IN multimer up inactive, TR-FRET interf inactive and LEDGF integ conf inactive.
Screening CCOC(=O)[C@]12CCCC3=C1N(CCC3)C(=O)[C@@H](CC(=O)N1CCOCC1)C2 returned MBD2 DNA inh inactive, LEDGF integ inh inactive, PRMT1 FP inh inactive, rCAG binder inactive and UHRF1 binding inactive.
`Cc1cc(C)c2c(N)c(S(=O)c3ccc(C(C)(C)C)cc3)sc2n1` (centres undefined) gave MBD2 DNA inh inactive, LEDGF integ inh 36, PRMT1 FP inh 33, ABHD5 PLIN5 PPI inactive, rCAG binder inactive, UHRF1 binding inactive, PRMT1 inh conf inactive, IN multimer up inactive, TR-FRET interf inactive and LEDGF integ conf inactive.
For Cc1ccccc1N=Nc1c(N)[nH]n(-c2ccccc2)c1=O the results were MBD2 DNA inh inactive, LEDGF integ inh inactive, PRMT1 FP inh inactive, rCAG binder inactive and UHRF1 binding inactive.
COc1cc(OC)cc(C(=O)NC(=S)Nc2ccc(Cl)c(C(=O)O)c2)c1 was read as MBD2 DNA inh inactive, LEDGF integ inh inactive, PRMT1 FP inh inactive, ABHD5 PLIN5 PPI inactive, rCAG binder inactive and UHRF1 binding inactive.
`O=C(O)CCN1C(=O)C2C3CC(C2C1=O)C1C(c2ccccc2)c2sc(=O)[nH]c2SC31` (centres undefined) gave MBD2 DNA inh inactive, LEDGF integ inh inactive, PRMT1 FP inh inactive, ABHD5 PLIN5 PPI inactive, rCAG binder inactive and UHRF1 binding inactive.
Screening CC(/C=N/n1c(-c2ccncc2)n[nH]c1=S)=C\c1ccco1 returned MBD2 DNA inh inactive, LEDGF integ inh 16, PRMT1 FP inh 27, ABHD5 PLIN5 PPI inactive, rCAG binder inactive, UHRF1 binding inactive, PRMT1 inh conf inactive, IN multimer up inactive, TR-FRET interf inactive and LEDGF integ conf inactive.
`COc1ccc(C(=O)c2sc3nc(C)cc(-c4cccs4)c3c2N)cc1` gave MBD2 DNA inh inactive, LEDGF integ inh inactive, PRMT1 FP inh inactive, ABHD5 PLIN5 PPI inactive, rCAG binder inactive and UHRF1 binding inactive.
For Cc1nc2sc(C(c3ccco3)N3CCN(c4cccc(Cl)c4)CC3)c(O)n2n1 (centres undefined) the results were MBD2 DNA inh inactive, LEDGF integ inh 20, PRMT1 FP inh 65, ABHD5 PLIN5 PPI inactive, rCAG binder inactive, UHRF1 binding inactive, PRMT1 inh conf inactive, IN multimer up inactive, TR-FRET interf inactive and LEDGF integ conf inactive.
COc1ccc(-n2c(COc3ccccc3)nnc2SCC(=O)Nc2ccc(OCc3ccccc3)cc2)cc1 was read as MBD2 DNA inh inactive, LEDGF integ inh inactive, PRMT1 FP inh inactive, rCAG binder inactive and UHRF1 binding inactive.
`O=C(O)/C=C/C(=O)N1N=C(c2ccco2)CC1c1ccco1` (centres undefined) gave MBD2 DNA inh inactive, LEDGF integ inh 51, PRMT1 FP inh 43, ABHD5 PLIN5 PPI inactive, rCAG binder inactive, UHRF1 binding inactive, PRMT1 inh conf inactive, IN multimer up inactive, TR-FRET interf inactive and LEDGF integ conf inactive.
Screening Cc1ccc(OCCNC(=O)[C@@H](Cc2ccccc2)NC(=O)[C@H]2O[C@@H](n3ccc(=O)[nH]c3=O)[C@H](O)[C@@H]2O)cc1C returned MBD2 DNA inh inactive, LEDGF integ inh inactive, PRMT1 FP inh inactive, rCAG binder inactive and UHRF1 binding inactive.
CCOc1cc(/C=C2\C(=O)N(c3ccc(C(N)=O)cc3)N=C2C)ccc1OC(=O)c1cccs1 was read as ABHD5 PLIN5 PPI inactive.
Screening O=C(CSc1nc2c(sc3ccccc32)c(=O)n1CCO)NCc1ccco1 returned MBD2 DNA inh inactive, LEDGF integ inh inactive, PRMT1 FP inh inactive, ABHD5 PLIN5 PPI inactive, rCAG binder inactive and UHRF1 binding inactive.
`Cc1c(N)cc(N)cc1C(=O)O` gave MBD2 DNA inh 26, LEDGF integ inh 74, PRMT1 FP inh 32, ABHD5 PLIN5 PPI inactive, rCAG binder inactive, UHRF1 binding 73, PRMT1 inh conf inactive, UHRF1 DNA bind inactive, MBD2 confirm inactive, IN multimer up inactive, TR-FRET interf inactive and LEDGF integ conf inactive.
For NC(=O)C1(N2CCCCC2)CCN(C2CC(=O)N(Cc3cccs3)C2=O)CC1 (centres undefined) the results were MBD2 DNA inh inactive, LEDGF integ inh inactive, PRMT1 FP inh inactive, ABHD5 PLIN5 PPI inactive, rCAG binder inactive and UHRF1 binding inactive.
Screening CC(C)C1NC2(C(=O)c3ccccc3C2=O)C2C(=O)N(c3ccc(F)cc3)C(=O)C12 (centres undefined) returned MBD2 DNA inh inactive, LEDGF integ inh 39, PRMT1 FP inh 33, ABHD5 PLIN5 PPI inactive, rCAG binder inactive, UHRF1 binding inactive, PRMT1 inh conf 44, IN multimer up inactive, TR-FRET interf inactive and LEDGF integ conf inactive.
For COc1cc2[nH]c(Cl)c([N+](=O)[O-])c2cc1OC the results were MBD2 DNA inh inactive, LEDGF integ inh 49, PRMT1 FP inh 30, ABHD5 PLIN5 PPI inactive, rCAG binder inactive, UHRF1 binding inactive, PRMT1 inh conf inactive, IN multimer up inactive, TR-FRET interf inactive and LEDGF integ conf inactive.
`COc1cc2c(cc1OC)C(=O)Cc1ccc3c(c1CN(C)CC2)OCO3` gave MBD2 DNA inh inactive, LEDGF integ inh inactive, PRMT1 FP inh inactive, ABHD5 PLIN5 PPI inactive, rCAG binder inactive and UHRF1 binding inactive.
